Screens as filed in PubChem.
dFosB act – activators of delta FosB homodimer, primary screen, biochemical, fluorescence polarization, TAMRA-CDK5 oligo, single point | Protein FosB (Mus musculus), P13346 | purified delta FosB; percent of positive-control signal above neutral wells | activation, % at 25 µM | 340,000 compounds, 0.99% hits | AID 493131, 2011;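 active means mean activation above about 17%, with every replicate also reaching it, limit read from the data, passing the limit was not always enough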
PvdQ inh – P. aeruginosa PvdQ acylase inhibitors, primary screen, biochemical, fluorescence, plate reader and imaging, single point. inhibition, % at 10 µM. PvdQ acylase [Pseudomonas aeruginosa LESB58]. 340,000 compounds, 0.063% hits. AID 488965, 2010. purified PvdQ acylase; in the data active means inhibition above about 30%, passing the limit was not always enough
N-glyco inh – increase of ERlucT glycosylation luciferase signal, primary screen, N-linked glycosylation inhibitor project, D54 ERlucT cells, luminescence, set 2; D54 ERlucT glycosylation luciferase reporter, 24 h; percent of 100 nM tunicamycin response; reporter increase, % at 12.5 µM; 360,000 compounds, 0.23% hits;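 active means mean luciferase reporter signal, scaled so untreated is 0 and the glycosylation-blocking control 100, at or above a set limit in every replicate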;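 further: luciferase carries N-glycosylation sites so blocking glycosylation raises the light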
CFTR F508del cor – F508del CFTR correction, initial screen, CFBE line, single point; 350,000 compounds, 0.36% hits; activity (quench increase), % at 7.58 µM; CFBE cells, YFP halide quenching; stimulated with forskolin plus potentiator P3; % fluorescence drop versus neutral controls;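 active means mean added fluorescence quench of at least 8% versus neutral control, with both replicates also reaching 8%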;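 further: cells transiently co-express mutant CFTR-F508del with the halide-sensitive YFP; corrector assay measuring rescue of mutant channel to the surface after 24 h compound exposure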
RAD54 inh – inhibitors of human RAD54 branch migration, primary screen, biochemical, fluorescence, single point. DNA repair and recombination protein RAD54-like (Homo sapiens), Q92698. RAD54 Holliday junction branch migration, FAM/BHQ fluorescence. 360,000 compounds, 0.14% hits. inhibition, % at 10.4 µM;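 active means mean normalized replicate activity at least 40 and at least half of replicates scoring 40 or more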;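 further: inhibitors cause a drop in the FAM fluorescence signal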
Target sequence (Q92698 whole entry, looked up): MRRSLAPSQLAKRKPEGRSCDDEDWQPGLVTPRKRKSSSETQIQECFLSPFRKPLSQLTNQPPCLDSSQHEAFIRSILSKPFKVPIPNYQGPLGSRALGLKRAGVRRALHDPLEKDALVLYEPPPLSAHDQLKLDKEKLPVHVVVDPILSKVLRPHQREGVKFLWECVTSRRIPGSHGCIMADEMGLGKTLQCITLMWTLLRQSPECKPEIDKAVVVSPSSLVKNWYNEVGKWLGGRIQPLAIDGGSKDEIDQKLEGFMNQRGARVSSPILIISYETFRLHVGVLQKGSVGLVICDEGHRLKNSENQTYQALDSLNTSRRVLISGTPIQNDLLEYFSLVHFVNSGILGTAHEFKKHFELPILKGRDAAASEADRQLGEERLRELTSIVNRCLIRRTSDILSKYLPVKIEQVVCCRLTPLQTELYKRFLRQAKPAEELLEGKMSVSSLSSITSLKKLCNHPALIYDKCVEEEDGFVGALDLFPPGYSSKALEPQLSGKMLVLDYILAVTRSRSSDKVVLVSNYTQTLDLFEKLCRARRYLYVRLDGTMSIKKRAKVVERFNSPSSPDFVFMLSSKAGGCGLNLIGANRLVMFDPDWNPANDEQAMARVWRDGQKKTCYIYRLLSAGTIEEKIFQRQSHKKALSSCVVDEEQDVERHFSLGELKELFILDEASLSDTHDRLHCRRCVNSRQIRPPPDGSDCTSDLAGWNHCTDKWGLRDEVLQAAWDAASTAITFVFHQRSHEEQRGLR
RAD52 inh – RAD52 DNA annealing inhibitors, primary screen, biochemical, FRET, single point, set 2; DNA repair protein RAD52 homolog (Homo sapiens), P43351; recombinant RAD52 DNA annealing, FRET fluorescence; inhibition, % at 18.7 µM; 360,000 compounds, 0.46% hits; AID 651710, 2012;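 active means every replicate showing at least 50% inhibition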
Hits are given with their value; i = inactive; nt = no result given. This is a sample that favours compounds with a hit; in the whole collection about 1.5% have one here.

SMILES	dFosB act	PvdQ inh	N-glyco inh	CFTR F508del cor	RAD54 inh	RAD52 inh
O=c1cc(-c2ccc(Cl)cc2)oc(=O)[nH]1	i	i	i	i	nt	i
Cc1cc(NC(=O)c2cc([N+](=O)[O-])ccc2Cl)no1	i	87.8	i	i	i	i
Cc1cc(NC(=O)c2c(F)c(F)c(F)c(F)c2F)no1	i	62.9	i	nt	i	nt
COC(=O)C1=CN(c2ccc3c(c2)OCO3)C(N)=C(C#N)C1c1cccc(F)c1 (stereo unspecified)	nt	nt	nt	11	nt	i
C[C@H](CO)N1C[C@H](C)[C@@H](CN(C)C)Oc2ncc(C#CC3CCCCC3)cc2C1=O	nt	nt	nt	i	nt	nt
Cn1nc(-c2ccc(Cl)cc2)nc2c(=O)n(C)c(=O)nc1-2	nt	i	nt	nt	58.5	nt
O=S(=O)(c1ccc2ccccc2c1)N1CCN(Cc2ccc(OCCO)cc2)CC1	nt	nt	nt	i	i	i
COc1ccccc1-c1ccc([C@@H]2[C@@H]3CN(S(=O)(=O)c4ccc(-c5ccccc5)cc4)C[C@H]2N3)cc1	nt	nt	nt	i	nt	87.8
COc1ccc(/C=C2\SC(=O)N(CC(=O)Nc3cccc(C)c3)C2=O)cc1O	19	i	i	i	i	i
O=C1CN(C(=O)COC(=O)c2cccs2)c2ccccc2N1	i	i	i	i	i	i
CCC(=O)N(C)C[C@@H]1Oc2cc(C#Cc3ccccc3)ccc2S(=O)(=O)N([C@H](C)CO)C[C@@H]1C	nt	nt	nt	i	i	i
O=C(N/N=C/c1c(O)ccc2ccccc12)c1cccnc1	i	i	i	nt	i	i
COc1ccc(C2=Nn3c(nnc3-c3ccccc3OC)SC2)cc1OC1CCOC1 (stereo unspecified)	i	i	i	9.7	i	i
O=C(C[C@@H]1CC[C@@H]2[C@H](COC[C@H](O)CN2S(=O)(=O)c2ccc(Oc3ccccc3)cc2)O1)NC1CCC1	nt	nt	nt	i	i	i
COc1ccc(CN(C)C[C@@H]2Oc3ccc(NC(=O)Nc4ccccc4)cc3C(=O)N([C@H](C)CO)C[C@H]2C)cc1	nt	nt	nt	i	57.3	i
Cc1ccc(-c2ccc(C3[C@@H]4CN(S(=O)(=O)c5cccc(C)c5)C[C@H]3N4)cc2)cc1 (stereo partly specified)	nt	nt	nt	i	nt	97.6
COC(=O)[C@H]1[C@H](CO)[C@H]2Cn3c(ccc(-c4cncnc4)c3=O)[C@H]2N1C(=O)C1CCC1	nt	nt	nt	i	i	i
CCCCOc1ccc(C(=O)Nc2cccc(C)n2)cc1	i	i	i	nt	i	nt
O=C(N/N=C\c1ccc([N+](=O)[O-])o1)c1cncc(Br)c1	i	i	i	i	i	i
CCOCCCNC(=O)c1cc2cc3cc(OC)ccc3nc2o1	i	i	i	i	i	i
N#C/C(=C/c1ccc(N2CCCCC2)o1)C(=O)Nc1ccc2ccccc2c1	i	i	i	9.6	nt	i
O=C(CSc1ccc(-c2cccnc2)nn1)Nc1ccccc1F	i	i	i	i	i	i
CN1c2ccc(-c3ccc(F)cc3)cc2[C@H]2[C@H](CCN2S(=O)(=O)c2cccc(F)c2)[C@@H]1CO	nt	nt	nt	14	i	i
CN1c2ccc(-c3ccc(F)cc3)cc2[C@H]2[C@H](CCN2C(=O)c2ccc(F)cc2)[C@@H]1CO	nt	nt	nt	i	nt	i
Cc1ccc2c(c1)[C@H]1[C@H](CO2)[C@H](c2ccccc2)[C@]2(C)C(=O)Nc3cc(Cl)ccc3C(=O)N12	i	i	i	nt	i	nt
SMILES	dFosB act	PvdQ inh	N-glyco inh	CFTR F508del cor	RAD54 inh	RAD52 inh
O=C(C1CC1)N1[C@@H](CO)[C@@H](c2ccccc2)C12CN(Cc1cncnc1)C2	nt	nt	nt	i	nt	i
Cc1ccc(NS(=O)(=O)c2ccc3c(c2)n(C)c(=O)n3C)cc1C	i	i	i	i	i	i
NC(=O)CC(NC(=O)Cc1ccc(Br)cc1)c1ccc(NC2CCCCCCC2)c([N+](=O)[O-])c1 (stereo unspecified)	i	i	i	i	i	i
Cn1c(=O)cc2c3c(c(N4CCCCC4)ccc31)C(=O)c1ccccc1-2	nt	nt	28	nt	i	i
CC[C@H](C)Cc1cn([C@@H](CCCN=C(NC(=O)OC(C)(C)C)NC(=O)OC(C)(C)C)C(=O)NCCCCCCCCCCC(=O)N2CCN(C(=O)OC(C)(C)C)CC2)nn1	33.0	i	i	nt	i	nt
O=C1CCCN1CCCNc1nc(NCc2ccccc2)nc2ccsc12	nt	nt	38	i	i	i
CC(=O)Nc1cccc(C(=O)N/N=C/c2cccnc2)c1	i	i	i	i	i	i
Cn1c(=O)n(C)c2cc(S(=O)(=O)Nc3ccccc3)ccc21	i	i	i	i	nt	i
Cc1noc(C)c1S(=O)(=O)Nc1ccc2c(c1)C(=O)N([C@@H](C)CO)C[C@H](C)[C@@H](CN(C)Cc1ccc(Cl)c(Cl)c1)OCCCC[C@H](C)O2	nt	nt	nt	i	nt	i
Cc1ccc2cc3c(N)c4c(C)ccc(C)c4nc3nc2c1	29	i	i	i	nt	i
CC(=O)N1CC2(C1)[C@@H](c1ccc(-c3ccccc3C)cc1)[C@@H](CO)N2C(C)=O	nt	nt	nt	i	nt	i
c1ccc2sc(-c3ccc4c(c3)OCO4)nc2c1	i	49.0	i	nt	i	nt
O=C(C[C@H]1CC[C@H](NS(=O)(=O)c2cccc(F)c2)[C@H](CO)O1)NCc1ccc2c(c1)OCO2	nt	nt	nt	i	i	i
CCN1CCN(c2cc(C)c3cc(NC(=O)CCC(=O)Nc4ccc(OC)c(OC)c4)ccc3n2)CC1	i	i	i	i	i	i
O=C(NC1CCCCC1)N1CC(=O)N2[C@@H](CO)[C@@H](c3ccc(-c4cccnc4)cc3)[C@@H]2C1	nt	nt	nt	i	nt	61
O=C(c1ccc(Cl)c(S(=O)(=O)N2CCCCC2)c1)N1CCN(Cc2ccccc2)CC1	i	i	29	i	i	i
C[C@H]1CN([C@@H](C)CO)C(=O)c2cc(C#CC(C)(C)O)cnc2O[C@@H]1CN(C)C(=O)CN(C)C	nt	nt	nt	i	i	i
CC(=O)c1sc(NC(=O)c2ccc(C(C)(C)C)cc2)nc1C	i	i	i	i	i	i
